# Reference: PubChem BioAssay AID504465 (National Center for Advancing Translational Sciences (NCATS), 2011)
# Screen size: about 2,100 compounds; about 210 (10%) were called active. Another 53% or so got no clear call; they are omitted. Calls follow the shape of the dose curve; as a rule, active = well fitted inhibition curve with a large enough effect; inconclusive = small, poorly fitted or top-dose-only effect, or effect the other way; inactive = no such curve, though single readings can be large or run the other way. The list shows a part of the results.
# Experiment: IN Cell qHTS Assay for Inhibitors of the mTORC1 Signaling Pathway in MEF (Tsc2-/-, p53-/-) Cells: Sytravon; also: nearly all actives have a fitted effect of over 60% in size
# Conditions: phospho-rpS6 immunofluorescence, 24 h; series mostly up to 38.3 µM; activity, negative = inhibition: at the top concentration
# Source text: NIH Molecular Libraries Probe Production Centers Network [MLPCN] NIH Chemical Genomics Center [NCGC] MLPCN Grant: NS059428-01 Assay Submitter (PI): Blenis, John; Hoffman, Greg; Harvard University NCGC Assay Overview: Thee mammalian target of rapamycin (mTOR) is an intracellular serine/threonine kinase Aberrant regulation of mTOR signaling plays a causative role in a number of human diseases, including cancer, benign tumors such as lymphangioleiomyomatosis (LAM) and Tuberous Sclerosis Complex (TSC), and metabolic diseases such as diabetes and obesity. This project aims to identify inhibitors of ribosomal protein S6 (rpS6) phosphorylation. The phosphorylation of rpS6 is a key event downstream of mTOR activation. The assay uses a phospho-specific antibody of phospho-rpS6 to detect inhibitors of mTOR activation. Mutations in the Tsc1 and Tsc2 genes are the underlying genetic lesions responsible for TSC, causing constitutive activation of the mTORC1 pathway and leading to profound effects on cell metabolism. Aberrant metabolism in cancer has recently received significant attention as a target to develop therapeutic agents in the treatment of cancer1. As Tsc2-/- cells have lost the ability to respond to energy and growth factor deprivation, these cells are unable to properly down regulate cellular biosynthetic processes in response to metabolic stress, and are thus extremely sensitive to glucose deprivation-induced death.2 A central goal of this project is to explore the unique cell survival and metabolic properties of cells with Tsc1 or Tsc2 by screening for compounds that selectively target the Tsc2-/- MEFs by screening both Tsc2-/- and WT MEF cell lines. We hope to better understand these aspects of TSC physiology in order to exploit them for therapeutic benefit.
# NCGC IN Cell Assay Protocol: For quantitative high throughput analysis of mTORC1 signaling, we developed a cell-based assay for immuno-fluorescence based detection of rpS6 phosphorylation on the Acumen Explorer that will be used a platform for the primary small molecule screen. Mouse embryonic fibroblasts (MEFs) are cultured in 1536-well plates using DMEM + 10% FBS. Twenty-four hrs after plating, test compounds (solubilized in DMSO) are delivered and incubated with the cells for 24 hrs at 37 degree Celsius. Following the incubation, media with compound is aspirated and the cells are fixed in 4% paraformaldehyde (PFA) containing PBS + 0.2% TX-100. Next, PFA is aspirated, cells are washed two times with PBS plus 0.2% TX-100 and the cells are blocked for 1 hr at room temperature (blocking buffer: LiCOR Blocking Buffer plus 0.2% TX-100). This is followed by aspiration and staining with Alexa-488 conjugated-phospho-rpS6 Ser235/236 antibody for 2 hours at room temperature (Cell Signaling Technology # 4803, 1:50 dilution in blocking buffer). Cells are washed two times with PBS plus 0.2% TX-100, and stained with 10 uM propidium iodide (PI) for 20-25 minutes for cell number measurement (1:500 dilution of Hoescht staining is also added for IN Cell imaging). Active wells which are selected (based on Acumen results) are imaged on the IN Cell 1000 (GE Healthcare) using the D360/40X and HQ480/40X excitation filters for the Hoechst and Alexa-488 cytoplasmic stains, respectively. The fluorescence emission filters used were HQ460/40M and HQ535/50M for the Hoechst and Alexa-488 cytoplasmic stains, respectively. The normalized phospho-S6 staining is calculated as the ratio of […] for the single concentration rapamycin control (7.5 nM) and DMSO columns. […] Inhibition of the pathway is defined based on the normalized phospho-S6 intensity in rapamycin treated cells. Each treatment is reported as the % positive cells in the well, where thresholds are defined by selecting wells with the highest and lowest signal and differentiating between the % non-active and % active populations. […]
# Potency is read from the fitted curve at half-maximal effect.
Structure (SMILES),"activity, negative = inhibition",Potency
COc1ccccc1N1CCN(S(=O)(=O)c2ccc(-n3cnnn3)cc2)CC1,-7.47% (inactive),–
CCOC(=O)c1c(NC(=O)c2ccc(S(=O)(=O)N3CCCC(C)C3)cc2)sc2c1CC(C)(C)NC2(C)C (stereo not drawn),6.25% (inactive),–
COc1cc(NS(=O)(=O)c2cc(Br)cc3c2N(C(=O)C2CC2)CC3)cc(OC)c1,0% (inactive),–
CC(C)OCCCN1C(=O)c2[nH]nc(-c3ccccc3O)c2C1c1ccc(OCc2ccccc2)cc1 (stereo not drawn),–,18.5 µM (active)
COc1ccc2c(c1)c(=O)c(S(=O)(=O)c1ccc(Cl)cc1)cn2C,-15.6% (inactive),–
Cc1cc(C)cc(NC(=O)C(=O)NCC(c2ccc3c(c2)OCO3)N2CCN(C)CC2)c1 (stereo not drawn),3.7% (inactive),–
CCc1nnc(NC(=O)c2nc(S(=O)(=O)Cc3cccc(C)c3)ncc2Cl)s1,–,9.27 µM (active)
O=C(CCCn1ccc2cc(S(=O)(=O)N3CCCC3)ccc21)NCc1ccc(Cl)cc1,-28.7% (inactive),–
COc1ccc(-c2nnc(SCc3cc(=O)c4cc(C)cc(C)c4[nH]3)n2C)cc1,–,18.5 µM (active)
COc1ccc(-c2cc(C(=O)Nc3cccc(O)c3)on2)cc1OC,-6.34% (inactive),–
Cc1ccccc1Nc1c(-c2cccc(N(C)C)c2)nc2ccc(Br)cn12,24.1% (inactive),–
Cn1cc(-c2cc3n(n2)CCC(=O)N3CC(=O)NCc2ccc(Cl)cc2)c2ccccc21,-1.06% (inactive),–
Cc1ccc2onc(CC(=O)Nc3cccc(C(F)(F)F)c3)c2c1,-16.8% (inactive),–
CC(C)CN(CC(C)C)S(=O)(=O)c1ccc(C(=O)Nc2sc3c(c2C(N)=O)CCN(C(C)C)C3)cc1,6.25% (inactive),–
COc1ccc(CNC(=O)C2CCC(CNS(=O)(=O)c3cccs3)CC2)cc1 (stereo not drawn),21.6% (inactive),–
COc1ccccc1Nc1c2c(nc3ccc(NC(=O)c4ccc(N(C)C)cc4)cc13)CCCC2,–,2.07 µM (active)
COc1ccc(NC(=O)c2ccco2)cc1NC(=O)COc1ccc(Cl)c(C)c1,-24% (inactive),–
Cn1ncc2c(NCc3cccc(Cl)c3)ncnc21,6.25% (inactive),–
CCCCn1c(=N)n(CCOc2ccccc2OC)c2ccccc21,–,6.56 µM (active)
CCCCN1C(=O)C(O)(c2c(C)[nH]c3ccccc23)c2ccccc21 (stereo not drawn),-20% (inactive),–
CC(=O)c1ccc(C(=O)N(CCCN(C)C)c2nc3c(C)c(C)ccc3s2)cc1,–,14.7 µM (active)
CCc1ccc(NC(=O)CSc2nc3n[nH]c(C)c3c(=N)n2-c2ccc(C)cc2)cc1,0% (inactive),–
CCC1CN(C(=O)N2CCC(C(=O)NCCN(CC)CC)CC2)c2ccccc2O1 (stereo not drawn),-0.799% (inactive),–
Cc1ccc(-n2ncc(C(=O)NCc3cccs3)c2C2CCN(C(=O)OC(C)(C)C)CC2)cc1C,-5.66% (inactive),–

Structure (SMILES),"activity, negative = inhibition",Potency
COc1ccc(NC(=O)c2ccc3c(c2)c(C)c(C)n3Cc2ccc(F)cc2)cc1,–,10.4 µM (active)
COc1ccc(OCc2nc3c4c(-c5ccccc5)c(-c5ccccc5)oc4ncn3n2)cc1,–,4.14 µM (active)
CCOc1ccccc1CNC(=O)CCc1cn(C)c2ccccc12,6.25% (inactive),–
COc1cccc(C(=O)Nc2ccccc2-c2nnc(-c3cccc(OC)c3)o2)c1,-24.5% (inactive),–
COc1ccc(CNC(=O)C2CCN(S(=O)(=O)c3ccc(C)cc3)CC2)cc1,-9.16% (inactive),–
CCCN1CCN(c2ncnc3sc(C(=O)Nc4ccc(OC(F)(F)F)cc4)c(C)c23)CC1,-14.8% (inactive),–
CC1=C(C(=O)Nc2ccccc2C)C(c2cccs2)n2nc(SCc3ccccc3)nc2N1 (stereo not drawn),-100% (inactive),–
COc1ccccc1N1CCN(C(=O)c2cnc(N3CCCCC3)c3ccccc23)CC1,–,5.85 µM (active)
O=C(NCCc1ccccc1Cl)c1ccc2c(=O)n(-c3ccccc3)c(=O)[nH]c2c1,-43.6% (inactive),–
CCN1C(C(=O)c2ccccc2)=C(OC(=O)COc2ccc(OC)cc2)c2ccccc2S1(=O)=O,-0.826% (inactive),–
COc1cc(NC(=O)Cn2nc(C(F)(F)F)c3c2CCCC3)c(OC)cc1Cl,-24% (inactive),–
CCC(C)S(=O)(=O)c1oc(-c2cccs2)nc1S(=O)(=O)c1ccccc1 (stereo not drawn),–,1.47 µM (active)
Cc1cc(C)c(NC(=O)c2cc(S(=O)(=O)NCCC3=CCCCC3)ccc2F)c(C)c1,6.25% (inactive),–
COc1cccc(-n2c(SCC(=O)Nc3c(C)cc(C)cc3C)nc3c([nH]c4ccccc43)c2=O)c1,-8.87% (inactive),–
COc1ccc(-c2ccc3c(N)c(C(=O)Nc4ccc(C(F)(F)F)cc4)sc3n2)cc1OC,–,0.233 µM (active)
CCOC(=O)c1sc2ccccc2c1S(=O)(=O)Nc1ccc(CC)cc1,0% (inactive),–
CCC1CN(C(=O)NCc2ccccc2)c2cc(C)ccc2O1 (stereo not drawn),-10.1% (inactive),–
CCOc1cc(CNc2ccc(O)cc2)cc(Cl)c1OCc1ccccc1,-100% (inactive),–
COc1ccc2ncc3c(-c4ccc(C)c(C)c4)nn(CC(=O)Nc4ccccc4)c3c2c1,-1.93% (inactive),–
Cc1ccccc1CSCCNC(=O)C1CCN(S(=O)(=O)Cc2ccccc2)CC1,-21.6% (inactive),–
COc1ccc(NC(=O)c2cc3c(=O)n(Cc4ccco4)ccc3nc2C)cc1,0.892% (inactive),–
CCC1CCc2nc3sc(C(=O)Nc4ccc(F)c(F)c4)c(N)c3cc2C1 (stereo not drawn),–,5.85 µM (active)
COc1ccc(-c2n[nH]c3c2C(c2ccc(O)cc2)N(c2ccc(Br)cc2)C3=O)cc1 (stereo not drawn),–,11.7 µM (active)
COc1cc2cc(CNc3ccc(C)cc3)c(=O)n(CC(=O)Nc3ccc(F)cc3F)c2cc1OC,-16.6% (inactive),–
